# Compounds with a hit are over-represented: about 11% of the library has one in this group of screens.
# HP1b chromo inh: inhibitors of HP1-beta chromodomain binding to methylated histone tails; P83916; Potency, µM (titrated, usually from 114 µM), without a hit: top-dose activity change, negative = inhibition, usual class: inhibitors; AlphaScreen HP1-beta / biotin-H3K9me3 peptide binding; actives 0.56% (n = 390,000); note: nearly all actives have a fitted effect of over 70% in size
#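 HP1-beta protein (50 nM final) preincubated 30 min at room temperature with biotinylated H3(1-18)K9me3 peptide (50 nM) in PBS pH 7.4, 0.01% Tween-20, then compound added for 30 min. AlphaScreen streptavidin donor/nickel chelate acceptor beads (10 ug/mL final), 30 min dark, luminescence read.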
# JMJD2A Tudor: JMJD2A Tudor domain (human) inhibition. O75164. AlphaScreen JMJD2A-Tudor / H3K4me3 peptide binding. Potency, µM (doses to about 114 µM), inactives show at the highest dose activity change, negative = inhibition, hits mostly inhibitors. actives 4.4% (n = 390,000); note: % is set by controls: 0 for no effect and ±100 for the full control effect; nearly all actives have a fitted effect of over 50% in size
# BAZ2B inh: inhibitors of human BAZ2B bromodomain | Q9UIF8 | AlphaScreen BAZ2B-H3K14Ac peptide displacement | Potency, µM (highest dose often 114 µM), without a hit: top-dose activity change, negative = inhibition, most hits filed as inhibitors | actives 4.4% (n = 360,000); note: % is set by controls: 0 for no effect and ±100 for the full control effect; nearly all actives have a fitted effect of over 60% in size
#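 Multi-concentration screen (max 110 uM) measuring displacement of acetylated histone H3 peptide from BAZ2B by AlphaScreen, using 50 nM protein, 50 nM peptide and 10 ug/mL streptavidin donor plus Ni-chelate acceptor beads.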
# G9a inh: inhibitors of human histone lysine methyltransferase G9a; Q96KQ7; G9a H3K9 monomethylation, AlphaScreen, 2 h; Potency, µM (top dose mostly 102 µM), for the others: at the highest dose activity, negative = inhibition, hits mostly inhibitors; actives 8.8% (n = 350,000); note: % is set by controls: 0 for no effect and ±100 for the full control effect; nearly all actives have a fitted effect of over 75% in size
#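 Compounds were preincubated with 20 nM G9a for 15 min, after which biotinylated H3K9 peptide (500 nM) and SAM (20 uM) started a 2 h room-temperature reaction. Monomethylated product was quantified by antibody-based AlphaScreen chemiluminescence.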
# L3MBTL1 inh: blocks human L3MBTL1; Q9Y468; AlphaScreen L3MBTL1–H3K9me1 peptide binding; Potency, µM (highest dose often 57.1 µM), without a hit: at the highest dose activity, negative = inhibition, most hits filed as inhibitors; actives 0.66% (n = 230,000); note: % is set by controls: 0 for no effect and ±100 for the full control effect; nearly all actives have a fitted effect of over 60% in size
# Target sequence (Q9Y468 whole entry, looked up): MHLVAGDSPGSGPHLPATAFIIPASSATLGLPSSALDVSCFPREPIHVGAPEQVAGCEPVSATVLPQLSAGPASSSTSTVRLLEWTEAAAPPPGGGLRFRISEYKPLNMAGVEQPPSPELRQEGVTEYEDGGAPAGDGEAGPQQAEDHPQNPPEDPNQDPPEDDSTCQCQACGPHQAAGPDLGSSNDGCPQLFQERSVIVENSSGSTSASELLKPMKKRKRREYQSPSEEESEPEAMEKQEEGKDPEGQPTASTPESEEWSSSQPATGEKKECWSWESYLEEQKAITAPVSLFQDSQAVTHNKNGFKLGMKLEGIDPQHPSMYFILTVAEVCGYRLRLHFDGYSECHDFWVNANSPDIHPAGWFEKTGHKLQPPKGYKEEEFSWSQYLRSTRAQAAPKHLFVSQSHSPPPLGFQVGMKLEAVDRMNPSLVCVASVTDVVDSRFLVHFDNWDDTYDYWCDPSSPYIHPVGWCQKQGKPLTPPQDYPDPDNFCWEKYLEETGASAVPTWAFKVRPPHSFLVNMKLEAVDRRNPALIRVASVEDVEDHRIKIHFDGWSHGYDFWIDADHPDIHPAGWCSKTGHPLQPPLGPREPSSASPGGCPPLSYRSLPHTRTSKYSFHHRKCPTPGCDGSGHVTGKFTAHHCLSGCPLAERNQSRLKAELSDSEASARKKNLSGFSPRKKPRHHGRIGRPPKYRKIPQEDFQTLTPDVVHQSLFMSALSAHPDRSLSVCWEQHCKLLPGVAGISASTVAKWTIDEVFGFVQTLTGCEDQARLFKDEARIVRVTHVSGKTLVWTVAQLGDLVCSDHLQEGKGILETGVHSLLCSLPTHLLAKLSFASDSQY
#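 AlphaScreen assay: L3MBTL1 (50 nM final) was preincubated 30 min at room temperature with biotinylated H3(1-15)K9me1 peptide (75 nM final), then 30 min with library compounds; streptavidin donor and nickel chelate acceptor beads (10 ug/mL final) added, 30 min dark.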
# * marks the source's active call; other numbers are inactive results; ? = inconclusive; . = no result given; ! = not confirmed by another sample; [ ] = remark or other dose. Calls come from the whole dose curve; as a rule, active = well fitted inhibition curve with a large enough effect; inconclusive = small, poorly fitted or top-dose-only effect; inactive = no such curve, though single readings can be large or run the other way. Potency is the fitted concentration of half-maximal effect.
SMILES,HP1b chromo inh,JMJD2A Tudor,BAZ2B inh,G9a inh,L3MBTL1 inh
Cc1nnc(-c2ccccc2)nc1N(C)C,50.2%,10.4%,0.3%,15.3%[59 µM],8.1%
O=C(Cc1ccc(Cl)cc1)NNC(=S)NC(=O)c1cccnc1,18.8%,-27.6%,12.1%,.,12.1%
CC(=O)N1c2ccc(S(=O)(=O)N3CCCC3)cc2CC1C(=O)Nc1cc(C)cc(C)c1 (stereo not given),9.0%,-12.5%,-5.3%,15.6%[59 µM],.
C=CCn1c(SCC(=O)Nc2nnc(C)s2)nnc1-c1cccnc1,8.8%,56.2µM*,-35.0%,-42.8%,.
COCCN1C(=O)C(=O)/C(=C(/O)c2ccc(S(=O)(=O)N3CCOCC3)cc2)C1c1cccc(Cl)c1 (stereo not given),31.6%,-16.2%,-15.0%,4.0%,-3.5%
Cn1c(CSc2nc3ccccc3s2)n[nH]c1=S,-26.7%,31.6µM*,9.8%,2.51µM*,4.2%
Cc1ccccc1/C=N/N1CCN(c2ccccc2)CC1,?,?,20µM*,28.2µM*,?
CC(NC(=O)CN(c1ccc(Cl)cc1Cl)S(=O)(=O)c1ccccc1)c1ccccc1 (stereo not given),23.1%,-6.3%,-7.8%,2.6%[59 µM],.
COc1cccc(-c2ccc(NC(=O)C3CCCN(Cc4cnn(C)c4)C3)cc2)c1 (stereo not given),23.5%,-10.9%,?,30.7%[59 µM],.
COCC1CCCN(C(=O)c2ccc(OC3CCN(Cc4ccccn4)CC3)cc2)C1 (stereo not given),16.8%,28.2µM*,-15.8%,8.9%,-3.9%
C/C=C/c1ccc(O)c(OC)c1,?,-31.3%,?,10µM*!,-2.5%
NS(=O)(=O)c1ccc(NC(=O)CSc2nnc(Cc3cccs3)n2-c2ccccc2)cc1,24.6%,-17.5%,67.2%,92.8%[59 µM],-13.6%
CN(C)CCOc1cccc(Cl)c1,?,22.4µM*,?,8.91µM*,-0.5%
NC1(C(=O)O)C[C@@H](C(=O)O)[C@H](C(=O)O)C1,.,.,.,21.5%[59 µM],.
O=C(NCc1ccc2[nH]c3c(c2c1)CCCC3)c1ccc(S(=O)(=O)N2CCCCC2)cc1,7.1%,-21.1%,-32.4%,70.8µM*,-12.3%
Cc1cc2c(s1)c1cnn(Cc3cccc(Cn4ncc5c6sc(C)cc6n(C)c5c4=O)c3F)c(=O)c1n2C,.,-21.2%,.,.,.
COc1ccc(NC(=O)CN2CCc3ccccc3C2)cc1,?,22.4µM*,.,.,.
O=C(O)CN1C(=O)/C(=C\c2ccccc2OCc2ccc(F)cc2)SC1=S,-10.5%,?,-33.8%,50.1µM*,.
Cc1nc2nc(C)c(CCC(=O)NCCCN3CCN(c4cccc(Cl)c4)CC3)c(C)n2n1,13.8%,?,?,50.1µM*!,-4.1%
O=C(COc1ccc(Cl)cc1)NCC(c1ccco1)S(=O)(=O)c1ccc(Cl)cc1 (stereo not given),19.9%,-6.2%,-4.6%,4.2%[59 µM],.
O=C1C=C(O)c2c(O)cc(O)c(O)c2C1=O,?,1.58µM*,.,.,.
Cc1c(C(=O)OC2CCCC2)[nH]c2c1C(=O)CC(c1ccco1)C2 (stereo not given),4.0%,?,?,?,-24.0%
Cc1ccc(C(=O)CC2(O)C(=O)N(C)c3ccccc32)s1 (stereo not given),47.2%,3.0%,-9.6%,44.7µM*,-22.7%
O=C(O)c1cc(-c2ccc(/C=C3/SC(=S)N(Cc4ccccc4)C3=O)o2)ccc1Cl,?,56.2µM*,?,12.6µM*,.
CSc1nccc(NC(=O)c2cccc(Br)c2)n1,89.9%,22.0%,0.4%,35.2%[0.501 µM],.
SMILES,HP1b chromo inh,JMJD2A Tudor,BAZ2B inh,G9a inh,L3MBTL1 inh
COc1ccc2ccccc2c1/C=N/Nc1cccc(C(=O)O)c1,-8.5%,-16.3%,?,44.7µM*,.
COc1ccc(N2CCN(CC(=O)Nc3cc(C)cc(C)c3)CC2)cc1,-19.6%,?,?,79.4µM*,-28.8%
CCOC(=O)[C@H]1[C@H]2COc3ccccc3[C@@H]2N2C(=O)CNC(=O)[C@@]12C,27.2%,-12.0%,0.6%,7.0%[0.501 µM],-0.7%
O=C(O)c1cccc(NC(=S)N/N=C/c2ccccc2OCc2ccc(Br)cc2)c1,?,50.1µM*,50.1µM*,?,-23.0%
CCn1c(SCc2cccc(C(=O)O)c2)nnc1-c1ccccc1,24.2%,-10.8%,-2.3%,56.2µM*,2.2%
CCOc1cc(/C=C2/C(=O)ON=C2C)cc(Br)c1O,-17.7%,-28.2%,15.8µM*,44.7µM*,.
COc1cccc(NC(=O)C(=O)NCCCn2ccnc2)c1,1.2%,-22.7%,79.4µM*,-16.9%,-10.1%
Clc1ccc(-c2csc(N/N=C/c3ccco3)n2)cc1,-12.3%,?,35.5µM*,.,?
Cc1ccccc1NC(=O)N1CCc2c(sc3c2CCCC3)C1c1ccccc1 (stereo not given),15.0%,-19.5%,?,4.6%[59 µM],.
O=c1cc(O)n(C2CCCCCC2)c(=O)[nH]1,61.2%,0.7%,-0.8%,?,.
O=C1N=c2ccc(Br)cc2=C1c1sc(=O)[nH]c1O,.,.,?,44.7µM*,.
OC(CNCCNc1ncccc1C(F)(F)F)COc1ccc(F)cc1 (stereo not given),11.1%,4.3%,-0.5%,13.2%,7.3%
c1ccc2cc(OCCOCCOc3ccc4ccccc4c3)ccc2c1,98.8%,123.1%,19.4%,12.6%,10.6%
Cc1ccc(CN2CCSCC2)c(C)c1,?,-100.4%,?,4.47µM*,-5.5%
Cc1nn(C)c2c1c(-c1ccccc1)cc(=O)n2CC(=O)NC(C)c1ccccc1 (stereo not given),39.8µM*,50.1µM*,50.1µM*,-45.4%[59 µM],.
CCn1c(SCc2nc3sc(C(=O)O)c(C)c3c(=O)[nH]2)nnc1-c1ccc(Cl)cc1,41.7%,-2.9%,56.2µM*,?,-5.7%[11.4 µM]
Cc1ccc(-n2nc(C)c3c(C(=O)NCc4ccccc4)cc(C4CC4)nc32)cc1,14.1%,-2.3%,10.6%[57.1 µM],-33.6%[59 µM],.
COc1ccccc1C(=O)NNC(=S)NC(=O)c1cc(OC)c(OC)c(OC)c1,31.9%,-30.0%,-3.8%,12.6µM*,9.5%
Cc1c(N=N/C(C(=O)Nc2ccccc2)=C(/O)c2ccccc2)c(=O)n(-c2ccccc2)n1C,-3.7%,?,8.91µM*,14.1µM*,-5.8%
O=C(CCN1C(=O)/C(=C\c2cccs2)SC1=S)Nc1ccccn1,12.6%,-23.4%,?,?,?

# Assay outcomes from PubChem BioAssay.
